Hits are enriched below; roughly 0.93% of the tested compounds scored in any of these assays.
MMP13 inh: MMP13 (human) collagenase inhibition; P45452; MMP-13 fTHP FRET cleavage, Mca fluorescence; inhibition, % at 4 µM; actives 0.07% (n = 65,000); AID 570;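 active means inhibition above the mean of compound-free control plate wells plus 3 SD, cut at about 14% in these data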;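 further: 0% = DMSO wells and 100% = wells with reference MMP-13 inhibitor after basal subtraction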
MKP-1 inh: human dual specificity phosphatase 1 inhibition; inhibition, %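 (compounds tested at a single concentration somewhere between 10 and 100 µM)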; P28562; actives 0.15% (n = 65,000); recombinant MKP-1, OMFP hydrolysis fluorescence;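 active means inhibition above about 50%, limit read from the data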;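 further: 0% = DMSO max control wells and 100% = wells with enzyme stopped by NaOH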
WNV protease inh: blocks West Nile virus NS2B-NS3 protease activity; WNV NS2B-NS3 protease, fluorogenic substrate Ex360/Em465; hits give low values; actives 0.18% (n = 65,000); z-score (no concentration beside the values); in the data active means z-score below about -3
Cdc25B inh: inhibitors of human Cdc25B phosphatase; AID 368; inhibition, %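 (compounds tested at 10 µM final in the well)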; P30305; recombinant Cdc25B, OMFP fluorescence Ex485/Em525; actives 0.1% (n = 65,000); in the data active means inhibition above about 50%
Target sequence (P30305 whole entry, looked up): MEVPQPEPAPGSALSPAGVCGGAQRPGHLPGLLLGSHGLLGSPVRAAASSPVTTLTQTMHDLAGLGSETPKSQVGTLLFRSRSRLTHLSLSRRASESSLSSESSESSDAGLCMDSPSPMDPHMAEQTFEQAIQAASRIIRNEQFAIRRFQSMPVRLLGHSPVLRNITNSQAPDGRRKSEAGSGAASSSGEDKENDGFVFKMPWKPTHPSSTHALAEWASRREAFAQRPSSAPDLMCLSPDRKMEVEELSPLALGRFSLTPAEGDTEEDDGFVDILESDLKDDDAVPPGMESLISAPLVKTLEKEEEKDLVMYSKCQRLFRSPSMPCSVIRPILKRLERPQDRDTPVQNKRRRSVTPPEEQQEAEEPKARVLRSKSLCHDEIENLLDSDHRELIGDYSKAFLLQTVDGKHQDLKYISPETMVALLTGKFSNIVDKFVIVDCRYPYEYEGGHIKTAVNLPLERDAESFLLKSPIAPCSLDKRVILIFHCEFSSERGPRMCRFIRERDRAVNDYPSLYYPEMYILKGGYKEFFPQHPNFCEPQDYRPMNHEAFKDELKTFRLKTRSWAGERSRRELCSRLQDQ
BAP1 block: inhibitors of human BAP1 deubiquitinase; calls only at 20 µM; actives 0.48% (n = 72,000); Q92560; recombinant BAP1, Ub-AMC hydrolysis fluorescence kinetic; hits give low values; AID 436;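 active means activity remaining at or below 50% of control, provided the compound also passes the data quality filters; inactive means the rest, including low values that fail the filters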;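 further: 100% = DMSO wells rate and 0% = substrate alone blank rate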
* marks the source's active call; other numbers are inactive results; i = inactive; nt = no result shown.

SMILES	MMP13 inh	MKP-1 inh	WNV protease inh	Cdc25B inh	BAP1 block
COc1ccc(CSc2nc(C)cc(=O)[nH]2)cc1	25*	1	-1.6	-8	i
Cc1cc(N2CCC(C(=O)NC3CC3)CC2)nc(-c2ccccc2)n1	3	8	-0.38	-2	i
CCCn1c(SCC(=O)Nc2sc(C)c(C)c2C(=O)OC)nc2c1c(=O)n(C)c(=O)n2C	-2	29	-3.8*	2	i
Cc1ccc(CC2S/C(=C(/C#N)C(=O)NCc3ccco3)N(c3ccccc3)C2=O)cc1 (configuration not stated)	6	13	-1.8	1	i
CCc1c(C#N)c(N)nc(SC)c1C#N	nt	nt	nt	nt	i
COc1ccc(C(=O)OCC(=O)c2ccccc2)cc1S(=O)(=O)N1CCOCC1	nt	nt	nt	nt	i
CCOC(=O)C1CCN(S(=O)(=O)c2ccc(C(=O)OC)cc2)CC1	5	6	-5.5*	-5	i
Cc1cc[n+](Cc2cnc(C)nc2N)cc1	nt	nt	nt	nt	i
CCOC(=O)CC(=O)CSc1nnc2sc3ccccc3n12	-2	78*	-1.8	1	i
CC(C)(C)c1cc(C(=O)O)c(CN2CCCCC2)o1	7	-16	-1.1	79*	i
Cn1c(=O)oc2cc(S(=O)(=O)NCCC(=O)NC3CCCC3)ccc21	-3	52*	-0.95	-19	i
COc1ccc(OC)c(NS(=O)(=O)c2cccs2)c1	6	-20	-6*	2	i
CCn1c(N)c(C(=O)NCC2CCCO2)sc1=S (configuration not stated)	-3	-9	-0.14	2	i
O=C(NC1(C(F)(F)F)N=C2SCCN2C1=O)C1CCCCC1 (configuration not stated)	4	-11	0.18	-12	nt
CCOc1ccc(C(=S)N2CCCCC2)cc1OC	nt	nt	nt	nt	i
CCc1cccc2c(C#N)cn(CC(=O)NCc3ccco3)c12	0	14	-3.9*	-13	i
C/C(CC1(O)C(=O)N(C)c2ccccc21)=N\O (configuration not stated)	0	3	-0.52	6	i
CCN1C(=O)/C(=C2/C=CC=CN2C)SC1=S	20*	5	0.41	5	i
C=CCn1c(SCC(=O)OC)nc2sc3c(c2c1=O)CCN(C)C3	-26	-12	-7.4*	-27	i
COc1cc(C)nc(Oc2ccc(=O)n(C)n2)n1	-13	-16	0.65	-27	i
Cc1ccc(CN2CCN(CC(=O)N3CCc4ccccc4C3)C2=O)cc1	0	32	-0.35	-2	i
O=C(Nc1ccc(Cl)c([N+](=O)[O-])c1)C1CC(=O)N(c2ccc(F)cc2)C1 (configuration not stated)	nt	nt	nt	nt	i
CCOC(=O)CSc1nnnn1-c1cc(OC)c(Cl)cc1OC	-6	6	-0.99	51*	i
COc1cc(C)nc(Oc2ccc(OCCOc3ccc(C)cc3)nn2)n1	1	-26	-8.5*	15	i
COc1ccc(NC(=O)c2cc3nc(-c4cccs4)cc(C(F)(F)F)n3n2)c(OC)c1	nt	nt	nt	nt	i
SMILES	MMP13 inh	MKP-1 inh	WNV protease inh	Cdc25B inh	BAP1 block
Cc1ccc(CN2CCN(CC(=O)N3CCC(C(N)=O)CC3)C2=O)cc1	-1	-1	0.7	70*	i
CCOC(=O)C1CCN(S(=O)(=O)c2ccc(NC(=O)OC)cc2)CC1	12	-4	-0.68	-18	i
CCOC(=O)C1=C(C)NC(=O)CC1c1cccc([N+](=O)[O-])c1 (configuration not stated)	nt	nt	nt	nt	i
Cc1cc(N2CCC(C(=O)NC3CCCCC3)CC2)nc(-c2ccccc2)n1	-1	9	-4.8*	-1	i
CCOC(=O)c1ccc(NC(=O)c2ccc(N)cc2)cc1	nt	nt	nt	nt	i
CCOCCOC(=O)C1=C(C)NC(=O)NC1c1ccc(OCC)cc1 (configuration not stated)	nt	nt	nt	nt	i
CCCOC(=O)C1=C(C)NC2=C(C(=O)CCC2)C1c1cc(OC)c(OC)cc1[N+](=O)[O-] (configuration not stated)	nt	nt	nt	nt	i
O=C(c1cccs1)N1CCN(C(=O)c2ccco2)c2ccccc2C1	-1	0	-4.8*	-8	i
CN1Cc2cc(C(=O)c3cc(Cl)cc(CSc4ncccn4)c3O)cnc2NC1=O	3	55*	-0.96	5	i
CCOC(=O)CNC(=O)C(Cc1ccccc1)NS(=O)(=O)c1cccs1 (configuration not stated)	-3	3	-3.4*	-6	nt
COc1ccc2nc(NC(=O)CSc3nc4cccnc4n3C)sc2c1	-1	12	-6.4*	-1	i
Cc1ccc(Cl)cc1NC(=O)c1ocnc1C	-2	20	-3.4*	-2	i
Nc1cc(OC(=O)c2cccs2)nn1S(=O)(=O)c1ccccc1	2	5	-8.1*	-6	i
Cc1nn(C(C)C(=O)N2CCCCC2)c(=O)c2c1sc1ccccc12 (configuration not stated)	-23	67*	-0.51	-8	i
CC(C)(C)C(=O)c1sc(Nc2ccccc2)nc1N	6	85*	-0.39	-13	i
CCCCCC1CCC(C(=O)O)CC1 (configuration not stated)	-1	54*	-1.3	-4	i
OCCNC1=NCCN1	-4	-3	-3.2*	0	i
CC(=O)Oc1cc(OC(C)=O)c2c(=O)c(-c3ccc4c(c3)OCCO4)c(C)oc2c1	nt	nt	nt	nt	i
COc1cccc(C(=O)NC2(C(F)(F)F)N=C3SCCN3C2=O)c1 (configuration not stated)	-1	-2	-4.8*	0	i
C/C(CC1(O)C(=O)N(Cc2ccccc2)c2ccccc21)=N\O (configuration not stated)	0	-17	-6.4*	6	i
Cc1csc2ncc(C(=O)NCc3ccc4c(c3)OCO4)c(=O)n12	16*	4	-0.49	-7	i
COc1ccc(C2c3c(oc4c(C)cc(C)cc4c3=O)C(=O)N2Cc2cccnc2)cc1OC (configuration not stated)	-8	-11	0.88	0	i
CCn1c(SCC(=O)Nc2ccc3c(c2)OCCO3)nnc1-c1ccco1	5	3	0.18	-5	i
Cc1ccccc1C(=O)Nc1ccccc1F	nt	nt	nt	nt	i
Clc1ccccc1C=Nc1ccc2c(c1)OCCO2	nt	nt	nt	nt	i
O=C1CSC(=S)N1c1cccc([N+](=O)[O-])c1	nt	nt	nt	nt	i
CCn1c(CNC(=O)c2ccc(OC)c(OC)c2)nnc1SCC(=O)c1ccc(OC)cc1	3	9	-1.2	-12	i
COc1cccc2cc(-c3csc(CCn4nc(C)cc4C)n3)c(=O)oc12	-8	23	-4.6*	-10	i
Cc1nn(C(C)C(=O)O)c(=O)c2c1sc1ccccc12 (configuration not stated)	-4	29	-0.34	4	i

From PubChem
